# Compounds without any hit were thinned out: in the full panel of roughly 83,000, 20% have a hit.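 The endpoint reported here, percent growth, reads 100 for growth as untreated, 0 for no net growth and -100 for all cells dead.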 Unmarked numbers belong to inactive results. How the source made its calls: active means growth percent below 10; inactive means the rest.
# System: MDA-MB-468 breast
# Assay: NCI-60 one-dose screen, 48 h (100 = growth as untreated, 0 = no growth, -100 = all killed)
# Conditions: 10 µM unless noted
row,Structure (SMILES),growth [%]
1,COc1cccc(/C=N/NC(=S)NC2CC3CCC2C3)c1O (stereo not drawn),68.2
2,CCc1c(Cl)nc(N)nc1Nc1ccc(C)c(C)c1,83.2
3,CC(C)N1CCN(c2ccncc2S(=O)(=O)N2CCN(C)CC2)CC1,94.3

# Source: PubChem BioAssay (NCI)
